Active and inactive are the calls of the source. The call rests on the fitted dose curve; in most records, active means well fitted inhibition curve with a large enough effect; inconclusive means small, poorly fitted or top-dose-only effect; inactive means no such curve, though single readings can be large or run the other way.
Assay: qHTS assay for measurement of the activity of small molecule inhibitors on Zika virus induced Caspase-3 activity in human astrocytoma cells (AID 1224859)
Details: SNB-19 ZIKV-induced caspase-3/7, luminescence, 6 h; series mostly up to 45.7 µM
Description: National Center for Advancing Translational Sciences [NCATS]
Johns Hopkins University School of Medicine
Increase in the Caspase-3 activity indicates an activation of apoptosis cell death pathway caused by Zika virus infection in certain types of neuronal cells including human neural progenitor cells (hNPCs), astrocytes, and astrocytoma cell line (SNB-19). This cell-based caspase-3 activity assay measures the increased caspase-3 activity in the astrocytoma cell line (SNB-19) after a 6-hour Zika virus infection with a luminescence readout. A decrease in the luminescence signal in this assay by small molecule treatment indicates an inhibitory effect of that small molecule on the Zika virus induced caspase-3 activity that may correlate with its effect on reduction of Zika virus caused cell death.
The medium for SNB-19 cells is composed of RPMI 1640 (ATCC, Cat.# 30-2001), 10% fetal bovine serum (FBS) (GE healthcare Life Sciences, Cat.# SH30071.03), and 1% Pen/Strep (Gibco, Cat.# 15140-122). A Caspase-Glo 3/7 assay kit (catalog number G8092; Promega, Madison, WI) was used to detect caspase-3 activity induced by Zika virus infection in human cells. The reagent mixture was reconstituted as described in the protocol from the manufacturer. Polystyrene tissue culture treated and PDL coated white plates were obtained from Greiner Bio-One (Monroe, NC). Cells were seeded in 384- or 1536-well assay plates and cultured at 37 C with 5% CO2 for 16 to 20 hours. The typical cell seeding density in the 1536-well plate assay is 250 cells/well in 3ul medium for SNB-19 cells in tissue culture treated plates. Compounds were added to cells and incubated for one hour before addition of ZIKV solution to cells (2 FFU/cell). After incubation at 37 C with 5% CO2 for 6 hours, the reagent mixture of Caspase-Glo 3/7 assay kit was added to each well, followed by incubation at room temperature for 30 minutes. The luminescence intensity of the assay plates was measured using a ViewLux plate reader (PerkinElmer). Data were normalized by using the cell-containing wells without ZIKV as a negative control (0% induction of caspase 3/7 activity) and wells containing ZIKV infected cells (Caspase-3 activity induced) as a positive control (100% induction of caspase 3 activity). The percentage inhibitions of the increased Caspase-3 activity by small molecule inhibitors were then calculated.

Compound	outcome
CC(=O)OCC1=C(C(=O)O)N2C(=O)[C@@H](NC(=O)CCC[C@@H](N)C(=O)O)[C@H]2SC1	inactive
C#CCN[C@H](C)Cc1ccccc1	inactive
c1ccc2c(N3CCNCC3)cccc2c1	inactive
C=CCN1C[C@@H](C)N([C@H](c2ccc(C(=O)N(CC)CC)cc2)c2cccc(OC)c2)C[C@@H]1C	inactive
C[C@H](N)Cc1cccc(C(F)(F)F)c1	inactive
CCCN(CCC)CCc1ccc(O)c(O)c1	inactive
Ic1ccccc1CNC1C2CCN(CC2)C1C(c1ccccc1)c1ccccc1 (stereo not given)	inactive
C=CCN1CC[C@]23c4c5ccc(O)c4O[C@H]2/C(=N/NC(=O)c2ccccc2)CC[C@@]3(O)[C@H]1C5	inactive
CCCN(CCC)[C@@H]1CCc2cccc(O)c2C1	inactive
COc1ccc(CNC(=O)/C=C/c2ccc3[nH]cc(CCN(C)C)c3c2)cc1	inactive
Cc1[nH]c2ccc(O)cc2c1CCN	inactive
CN(N=O)c1cc(O)ccc1O	inactive
C[N+]1(C)CCc2cc3c(cc2[C@H]1[C@@H]1OC(=O)c2c1ccc1c2OCO1)OCO3	inactive
CC(N)[C@H](O)c1ccc(O)c(O)c1 (stereo not given in full)	inactive
NC(=O)c1cc(N2CC2)c([N+](=O)[O-])cc1[N+](=O)[O-]	inactive
COc1ccc2c(c1)c(CCN1CCOCC1)c(C)n2C(=O)c1cccc(Cl)c1Cl	inactive
c1ccc2cc(CC3=NCCN3)ccc2c1	inactive
C[C@@H]1[C@@H]2Cc3ccc(O)cc3[C@@]1(C)CCN2CC1CC1	inactive
C/C(O)=C(\C#N)C(=O)Nc1cc(Br)ccc1Br	inactive
C[N+]1(C)C2CCC1CC(OC(=O)c1c[nH]c3ccccc13)C2 (stereo not given)	inactive

Compound	outcome
CN1CC[C@@]2(C)c3cc(O)ccc3N(C)C12 (stereo not given in full)	inactive
c1ccc2c(c1)[I+]c1ccccc1-2	inactive
OC1CCCCC1N1CCC(c2ccccc2)CC1 (stereo not given)	inactive
CC12NC(Cc3ccccc31)c1ccccc12 (stereo not given)	inactive
CC(N)c1cccc(Cl)c1Cl (stereo not given)	inactive
NC(N)=NOCC[C@H](N)C(=O)O	inactive
NCCCP(=O)(O)O	inactive
O=C(O)c1cc[c]([Hg][Cl])cc1	inactive
N#C/C(=C/c1ccc(O)c(O)c1)C(N)=S	inactive
O=S1(=O)N(CCN2CC=C(c3c[nH]c4cc(F)ccc34)CC2)c2cccc3c2N1CCC3	inactive
CCCSP(=O)(OCC)SCCC	inactive
C=CCN1CC[C@]23c4c5ccc(O)c4O[C@@H]2/C(=N/N=C2\CC[C@@]4(O)C6Cc7ccc(O)c8c7[C@@]4(CCN6CC=C)[C@@H]2O8)CC[C@@]3(O)C1C5	inactive
COc1ccc2c(c1)C13CCCCC1C(C2)N(C)CC3 (stereo not given)	inactive
CNc1ccc2oc(C[C@H]3O[C@@]4(CC[C@H]3C)O[C@H]([C@H](C)C(=O)c3ccc[nH]3)[C@H](C)C[C@H]4C)nc2c1C(=O)O	inactive
CCCN1CCC[C@@H](c2cccc(O)c2)C1	inactive
C[N+]1(C)CCN(c2ccccc2)CC1	inactive
CP(=O)(O)C1=CCNCC1	inactive
NC(Cc1ccc(N(CCCl)CCCl)cc1)C(=O)O (stereo not given)	inactive
CCNC(=O)[C@H]1O[C@@H](n2cnc3c(N)ncnc32)[C@H](O)[C@@H]1O	inactive
NC(C(=O)O)c1cc(=O)[nH]o1 (stereo not given)	inactive

Source: PubChem BioAssay (NCATS)
